In the library only some 19% were active in any assay of this set; here they are far more common.
Pf growth 48h – Primary qHTS for delayed death inhibitors of the malarial parasite plastid, 48 hour incubation; 310,000 compounds, 5.9% hits; Potency, µM (doses to about 28.7 µM), for the others: at the highest dose activity change, negative = inhibition, usual class: inhibitors; AID 504832, 2011; P. falciparum luciferase growth in erythrocytes, 48 h; note: potency is the fitted concentration of half-maximal effect; % is set by controls: 0 for no effect and ±100 for the full control effect
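Luciferase-expressing P. falciparum in infected erythrocytes (2% hematocrit, 0.1% parasitemia final) in RPMI 1640/0.5% Albumax were exposed to compound for 48 hours at 37 C, 5% CO2; growth read as luminescence.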
Cycloheximide cs – Cycloheximide Counterscreen for Small Molecule Inhibitors of Shiga Toxin. AID 2314, 2010. cell reporter, cycloheximide protein synthesis inhibition counterscreen. max response, %. 300,000 compounds, 12% hits; in the data active = max response mostly above about 13%, no sharp cut-off; inactive = mostly below about 14%; note: read at 38.3 µM for the half of the compounds with a filed dose; 0% is about no effect
Pf growth 96h – Primary qHTS for delayed death inhibitors of the malarial parasite plastid, 96 hour incubation; P. falciparum luciferase reporter growth, 96 h; 320,000 compounds, 6.9% hits; Potency, µM (top dose mostly 28.7 µM), for inactives: at the top dose activity change, negative = inhibition, hits mostly inhibitors; note: potency is the fitted concentration of half-maximal effect; % is set by controls: 0 for no effect and ±100 for the full control effect
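P. falciparum expressing integrated firefly luciferase, in erythrocytes at 2% hematocrit, 0.05% parasitemia, incubated with compounds 96 h at 37 C, 5% CO2. Growth inhibition read as loss of luminescence; two-generation exposure targets delayed-death apicoplast inhibitors.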
AMA1 RON2 block – qHTS for Inhibitors of AMA1-RON; Towards Development of Antimalarial Drug Lead: Primary Screen; Plasmodium falciparum AMA1 (3D7) - RON2 peptide interaction; AlphaScreen AMA1-biotinylated RON2 peptide binding; Potency, µM (top dose mostly 58.2 µM), without a hit: at the highest dose activity change, negative = inhibition, most hits filed as inhibitors; 360,000 compounds, 0.2% hits;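 note: potency is the fitted concentration of half-maximal effect; 0% = vehicle wells and -100% = peptide control; nearly all actives have a fitted effect of over 45% in size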
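AMA1 (3D7) with his tag at 25 nM final met compounds first, then biotinylated RON2 peptide at 25 nM; detection used donor plus acceptor beads, 10 µg/mL apiece, read by AlphaScreen after 30 min at room temperature.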
SARS PLpro yeast – qHTS of Yeast-based Assay for SARS-CoV PLP. AID 485353, 2010. S. cerevisiae expressing SARS-CoV PLpro, growth rescue. 330,000 compounds, 0.19% hits. Potency, µM (highest dose often 32.9 µM), for the others: at the top dose activity, positive = growth rescue, most hits filed as activators; calls by dose curve; note: potency is the fitted concentration of half-maximal effect; 0% is about no effect; nearly all actives have a fitted effect of over 55% in size
Shiga toxin inh – A qHTS for Small Molecule Inhibitors of Shiga Toxin. 290,000 compounds, 9.2% hits. Vero cells, Shiga toxin protein synthesis inhibition reporter. inhibition, % at 38.7 µM; in the data active = inhibition mostly above about 28%, no sharp cut-off; inactive = mostly below about 43%; note: 0% is about no effect
Numbers without * were called inactive; i = inactive; ? = inconclusive; . = not tested or not shown; [ ] = remark or other dose. Unless noted, calls come from the whole dose curve; as a rule, active = well fitted curve in the direction sought with a large enough effect; inconclusive = small, poorly fitted or top-dose-only effect, or another doubt; inactive = no such curve, though single readings can be large; an effect the other way counts as inactive or inconclusive.

SMILES	Pf growth 48h	Cycloheximide cs	Pf growth 96h	AMA1 RON2 block	SARS PLpro yeast	Shiga toxin inh
Cc1ccc(NC(=O)c2c(NC(=O)Cc3ccccc3)sc3c2CCCC3)cc1	.	-5	.	.	.	-5
O=C(Nc1ccccc1C(=O)O)c1cccc(NC(=O)c2ccccc2Cl)c1	15%	2	10µM*	-2%	-3%	.
COc1cc(NC(=O)c2cccs2)c(C(=O)OCC(=O)NC(=O)NCc2ccccc2)cc1OC	.	-5	-14%	3%	10%	23
CCOC(=O)[C@@H]1[C@H]2COc3ccccc3[C@@H]2N2C(=O)N(c3ccc(OC)cc3)C(=O)[C@]12C	.	.	.	-8%	.	.
CC(C)(C)NCC(O)(c1ccc(Cl)cc1)c1ccc(Cl)cc1	?	12	?	-16%	3%	-14
Cc1ccc(-c2nc(CS(=O)(=O)CC(=O)Nc3cc(F)ccc3F)c(C)o2)cc1	40%	-1	?	-4%	5%	-4
CCOc1ccc(-n2cc(-c3ccc(OC)c(OC)c3)[nH]c2=S)cc1	?	10	-12%	60%	-2%	25
COc1cccc(-c2noc(C3CCCN(C(=O)c4ccccc4OC)C3)n2)c1 (stereo not drawn)	66%	52*	?	-6%	4%	48*
O=C(NNC(=S)NC(=O)C12CC3CC(CC(C3)C1)C2)c1ccncc1	3.3µM*	1	3.3µM*	27%	-35%	-6
O=C(c1cc(C2CC2)nn1-c1ccccc1)N1CCN(S(=O)(=O)c2c(F)cccc2F)CC1	7.4µM*	.	?	9%[11.6 µM]	10%	.
COc1ccc(OC)c(-n2c(SCC(=O)NCc3ccco3)nnc2-c2c[nH]c3ccccc23)c1	.	-2	2.6µM*	-20%	-8%	12
COC(=O)c1ccc(-n2c(C)cc(-c3csc(NC(=O)c4ccc(S(=O)(=O)N(C)C)cc4)n3)c2C)cc1	?	-3	?	34%	-31%	-5
O=Nc1nc2ncccn2c1-c1ccccc1	.	.	.	9%	.	.
COc1cc(/C=N\NC(=O)C2COc3ccccc3O2)cc(OC)c1O (stereo not drawn)	?	2	-2%	8%	-1%	18
CN(C(=O)c1ccc(NC(=O)Cc2ccc(NC(=O)C3CCCN(C(=O)CCc4ccccc4)C3)cc2)cc1)C1CC1 (stereo not drawn)	13µM*	.	?	-7%	2%	.
CC(=O)c1ccc(N2CCN(C(=O)c3cccs3)CC2)c(F)c1	?	16*	?	-3%	-4%	16
O=C(Nc1ccc(S(=O)(=O)NC2=NCCCCC2)cc1)C1COc2ccccc2O1 (stereo not drawn)	?	-2	?	-1%	2%	-3
CCN(CC)CCn1c(=N)n(CC(O)c2ccc(OC)c(OC)c2)c2ccccc21 (stereo not drawn)	9.3µM*	-1	4%	7%	0%	-14
Cc1ccccc1-c1cnc(C(O)c2ccc(Cl)cc2C)[nH]1 (stereo not drawn)	.	.	.	4%	.	.
CCOC(=O)N1CCN(C(=O)CSCC(=O)Nc2nc(-c3ccc(OC)cc3)cs2)CC1	?	10	?	14%	4%	-3
NC(=O)N/N=C/c1sc(N2CCCCC2)nc1-c1cccs1	.	.	.	4%	.	.
CC(=O)N1N=C(c2ccccc2)CC1c1ccccc1 (stereo not drawn)	3%	1	?	5%	-5%	-11
CCOC(=O)C(=O)c1c(C)cc2ccccn12	64%	23*	-30%[5.75 µM]	-7%	-5%	47*
Cc1cc(C)cc(NC(=O)C2CCCN2/C=C/C(=O)C(F)(F)F)c1 (stereo not drawn)	26%	-3	74%	-9%[2.32 µM]	5%	-14
CCOc1ccccc1N1CCN(CC(O)COc2ccc3c(C)cc(=O)oc3c2)CC1 (stereo not drawn)	8.3µM*	-1	-2%	0%	3%	-15
SMILES	Pf growth 48h	Cycloheximide cs	Pf growth 96h	AMA1 RON2 block	SARS PLpro yeast	Shiga toxin inh
COCCn1c(SCC(=O)Nc2ccccc2OC)nc2c([nH]c3ccccc32)c1=O	?	1	9.3µM*	-11%	2%	12
O=C(c1cc(F)ccc1F)C1CCCN(C(=O)CCN2CCCCO2)C1 (stereo not drawn)	25%	17*	?	17%	1%	23
Cc1nn(-c2ccccc2)c(Cl)c1C(=O)NCC(=O)O	7%	-1	?	-3%	6%	-23
O=C(CN1C(=O)c2cccc3cccc1c23)Nc1cccnc1	16%	4	?	0%	1%	10
C(=N\Nc1ccccn1)/c1ccc(N2CCOCC2)cc1	i	47*	0%	2%	-1%	71
O=C(O)/C=C\C(=O)Nc1ccccc1C#Cc1ccc(Br)cc1	24%	56*	62%	1%	-29%	89*
CC(NC(=O)c1cc(COc2ccc(-n3cncn3)cc2)on1)c1ccc(F)cc1 (stereo not drawn)	.	.	.	-6%	.	.
COc1ccc(/C(=N/O)C(C)(C)NO)cc1	.	1	8.3µM*	-1%	5%	3
CCOC(=O)C1CCN(c2ncnc3c2oc2ccccc23)CC1	14%	-1	12µM*	-3%	-3%	-9
Cc1ccn(C(=O)c2ccc(NC(=O)CC(C)C)cc2)n1	14%	15*	-11%	-24%	0%	35
C=CCSc1nnc(-c2ccc(Cl)cc2Cl)o1	197%	43*	44%	20%	-5%	92*
COc1cc(F)c(S(=O)(=O)N2CCOc3ccccc32)cc1OC	.	-6	54%	0%	-1%	3
COc1cc(NC(=O)c2ccccc2)c(C)cc1NC(=O)CC(CC(=O)O)c1ccccc1 (stereo not drawn)	76%	-4	31%	4%	-1%	-6
COc1ccc(-c2noc(CCCC(=O)O)n2)cc1	?	-2	.	?	1%	-18
O=C(c1cccn2c(=O)c3ccc(Cl)cc3nc12)N1CCN(Cc2ccc3c(c2)OCO3)CC1	0%	-3	7.4µM*	-2%	4%	-18
O=C(COC(=O)Cc1c(F)cccc1Cl)NC1CCS(=O)(=O)C1 (stereo not drawn)	-12%	.	0%	-6%	6%	.
O=c1cc(N/N=C/c2ccccc2)[nH]c(=O)[nH]1	.	.	.	40%	.	.
CCSc1nnc(NC(=O)c2cccc(S(=O)(=O)N(C)c3ccc(C)cc3)c2)s1	?	-3	1%	12%	-7%	-12
CC(=O)Nc1cccc(Oc2ccc3c(c2)C(=O)NC3=O)c1	17%	22*	37%	-11%	-1%	.

Compound activity as filed in PubChem.
